Measured values reported in PubChem BioAssay (NCATS).
Results filed as inconclusive are left out. Where a call stands in place of a potency, no number is given. Calls of active or inactive are those of the source. Calls come from the whole dose curve; as a rule, active = well fitted curve in the direction sought with a large enough effect; inconclusive = small, poorly fitted or top-dose-only effect, or another doubt; inactive = no such curve, though single readings can be large; an effect the other way counts as inactive or inconclusive.

Assays:
[1] = target: Calcium and integrin-binding protein 1 (Homo sapiens) (UniProt Q99828); test: Primary qHTS for Identification of Calcium Integrin Binding Protein 1 (CIB1) Competitor (AID 1508620);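 note: GST tagged CIB1 binding a fluorescein labelled alphaIIb integrin peptide tracer; top concentration of the series differs between compounds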
Summary of the method: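 Fluorescence polarization competition: GST-tagged CIB1 (1 uM final) preincubated with compound 15 min at room temperature, then FITC-labelled alphaIIb peptide (100 nM final) added. After 15 min at room temperature, polarization read at Ex 480/Em 540.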

[2] = Primary qHTS for small molecule stabilizers of the endoplasmic reticulum resident proteome: Secreted ER Calcium Modulated Protein (SERCaMP) assay (AID 1508630)
Summary of the method: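 GLuc-SERCaMP-expressing SH-SY5Y cells, pretreated 16 h with compound, are challenged with thapsigargin to empty ER calcium stores; after 4 h, coelenterazine is added directly to the medium and luminescence is imaged.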

Sequence of Calcium and integrin-binding protein 1 (Homo sapiens) (Q99828 whole entry, looked up): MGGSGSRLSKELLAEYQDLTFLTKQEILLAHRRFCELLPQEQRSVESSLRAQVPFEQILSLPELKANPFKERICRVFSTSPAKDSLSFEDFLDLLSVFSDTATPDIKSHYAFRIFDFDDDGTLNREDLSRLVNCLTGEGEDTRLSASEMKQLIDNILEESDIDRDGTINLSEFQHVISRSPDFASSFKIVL

| Compound | Potency [1] | outcome [2] |
| --- | --- | --- |
| C=CCNC1=C2C[C@@H](C)C[C@H](OC)[C@@H](O)[C@@H](C)C=C(C)[C@H](OC(N)=O)[C@@H](OC)C=CC=C(C)C(=O)NC(=CC1=O)C2=O | inactive | inactive |
| O=c1ccn([C@@H]2O[C@H](CO)[C@H](O)[C@@H]2F)c(=O)[nH]1 | inactive | inactive |
| COc1cc2c(cc1O)CCC1C2CC[C@@]2(C)C1CC[C@@H]2O (stereo partly specified) | inactive | inactive |
| O=C1NCCc2[nH]c(-c3ccncc3)cc21 | inactive | inactive |
| COc1ccc(S(=O)(=O)Nc2cccnc2Nc2ccc(O)cc2)cc1 | inactive | inactive |
| O=C1NC(O)CCN1[C@@H]1O[C@H](CO)[C@H](O)[C@H]1O (stereo partly specified) | inactive | inactive |
| CC(=O)C1=C(O)C=C2Oc3c(C(C)=O)c(O)c(C)c(O)c3C2(C)C1=O (stereo unspecified) | inactive | inactive |
| CC(C)c1cc(C(C)C)c(CC(=O)NS(=O)(=O)Oc2c(C(C)C)cccc2C(C)C)c(C(C)C)c1 | inactive | inactive |
| CCOC(=O)C1=C(C)NC(=S)NC1c1cccc(O)c1 (stereo unspecified) | inactive | inactive |
| C[N+](C)([O-])CCNc1ccc(NCC[N+](C)(C)[O-])c2c1C(=O)c1c(O)ccc(O)c1C2=O | inactive | inactive |
| CC(C)n1cnc2c(NCCc3ccc(O)cc3)nc(-c3csc4ccccc34)nc21 | inactive | inactive |
| C[C@]12C=CC(=O)N[C@@H]1CC[C@H]1[C@H]3CC[C@@H](C(=O)Nc4cc(C(F)(F)F)ccc4C(F)(F)F)[C@@]3(C)CC[C@@H]12 | inactive | inactive |
| CC(C)(C)c1nc2c3cc[nH]c(=O)c3c3cc(F)ccc3c2[nH]1 | inactive | inactive |
